The values below come from PMC7826789 (International Journal of Molecular Sciences, 2021).

Molecules are shown by their SMILES.

The experiment has as its system PDPK1.

Turning to `CNc1nc(-c2ccc3c(N)n[nH]c3c2)cc(N2C[C@@H](C(=O)NC3CCCCC3)CC[C@H]2C)n1` [GSK2334470], the Kinases covered result is reported as “PDPK1”.
